Screens as filed in PubChem BioAssay.
This excerpt belongs to a sample that is enriched for hits.
aSyn UTR act – Activators via SNCA 5'UTR binding, MLPCN; alpha-synuclein 5'UTR reporter, activators screen; activity score, % (tested at 7.5 µM), hits read low; actives 7.1% (n = 300,000); in the data active means activity score below about -60%
An asterisk follows results filed as active.

SMILES | aSyn UTR act
N/C(=N\OC(=O)c1cc(Br)ccc1Cl)c1cccnc1 | -215.3*
Cc1ccccc1OCc1nc2ccccc2c(=O)n1/N=C/c1ccco1 | -66.4*
CN1N=C(C(=O)N2CCc3c([nH]c4ccccc34)C2c2ccccc2Cl)CCC1=O (configuration not stated) | -69.0*
COC(=O)CCC(=O)Nc1nc(-c2ccccc2)cs1 | -64.7*
CCOC(=O)c1cc(C)n(CCc2ccccc2)c1C | -68.8*
COc1ccc(OCc2cc(C(=O)N3CCN(C4CCCC4)CC3)no2)c(Cl)c1 | -79.9*
CCN(CC)C(=O)Oc1ccc2cc(Br)ccc2c1 | -86.8*
Nn1c(COc2ccc(Cl)cc2)nc2ccccc2c1=O | -66.8*
O=[N+]([O-])c1cnc(Nc2ccc(Cl)cn2)c([N+](=O)[O-])c1 | -128.9*
COc1ccc2nc(Nc3nc4cc5c(cc4s3)OCO5)sc2c1 | -122.7*
COc1ccc(Nc2ncnc3sc(C)cc23)c(OC)c1 | -82.1*
CCOC(=O)Cc1cc(-c2ccc(O)cc2)nc2ccc3ccccc3c12 | -80.4*
COC(=O)c1ccc(Nc2cc(C)nc3ccccc23)cc1 | 64.7
Cc1ccc(-c2csc(CC(N)=O)n2)cc1 | -76.0*
CCN(CC)S(=O)(=O)c1ccc(/C=C/C(=O)Nc2cccc(F)c2)cc1 | -83.0*
Cc1cc(C(=O)N/N=C/c2ccc(C)o2)c2ccccc2n1 | 65.5
O=C(N/N=C/c1cccnc1)c1ccc2c(c1)OCCO2 | -82.4*
O=C(Nc1nc(-c2cccnc2)cs1)c1cccc([N+](=O)[O-])c1 | -84.4*
Cc1cccc(OCc2nc3ccccc3n2C)c1 | -140.3*
CCOC(=O)Nc1cc(Br)c2c(c1)OCCO2 | -67.9*
O=C(Nc1ccc2c(c1)ncn2-c1ccccc1)c1ccco1 | -131.2*
O=C(NC(=S)Nc1ccc2oc(-c3cccnc3)nc2c1)c1cccc(Cl)c1 | -115.0*
COc1ccc(N=Nc2[nH]c3ccc(C)cc3c2O)cc1 | -124.9*
COc1ccc(NC2=Nc3ccccc3CC2)cc1 | -137.5*
O=C(NNC(=O)c1ccc(F)cc1F)c1ccc2c(c1)OCO2 | -90.2*
SMILES | aSyn UTR act
Cc1nnc(NC(=O)c2ccc3ccccc3n2)s1 | -151.9*
CCN=C1NN=C(c2ccc(C)cc2)CS1 | -128.0*
CCC(=O)Nc1ccc(NC(=O)c2ccco2)c(OC)c1 | -142.3*
Cc1ccc(-c2cc3ccccc3nc2N)cc1 | -93.5*
Cc1cccc(-c2nnc(SCC(=O)N3CCOCC3)o2)c1 | -70.2*
Cc1cc(C)cc(C(=O)Nc2ccc(N3CCCC3)cc2)c1 | -120.5*
O=[N+]([O-])c1cccc(-c2nc3ccc([N+](=O)[O-])cc3[nH]2)c1 | -142.3*
CC(C)c1ccc(NC(=S)NC2CCCCCC2)cc1 | -184.7*
COc1cccc(-n2ccnc2SCC(=O)Nc2nccs2)c1 | -73.1*
O=C(O)c1ccc2nc(-c3ccccc3)c(-c3ccccc3)nc2c1 | -93.3*
Brc1ccc(C2=Nc3cccc4cccc(c34)N2)o1 | -74.1*
C/C(=N\NC(=O)c1ccc2c(c1)OCO2)c1ccc2c(c1)OCO2 | -83.4*
CC(=O)c1ccc(OCc2cc(C(=O)N(C)CCOc3ccc(C)cc3)no2)cc1 | -170.1*
COc1ccc(C(=O)Nc2ccc3nc(N4CCN(C)CC4)cc(C)c3c2)c(OC)c1 | -78.0*
O=C(NC1CCCCC1)c1cc(-c2ccc(F)cc2)on1 | -155.8*
C=CCn1c(SCc2c(C)noc2C)nc2ccccc2c1=O | 79.7
Cc1cc(OCC(=O)N2CCOCC2)ccc1[N+](=O)[O-] | -75.7*
COc1ccc2c(=O)c(-c3ccc(OC)c(OC)c3)coc2c1 | -97.2*
O=C(NCc1cccs1)Nc1ccc2c(c1)OCO2 | -145.0*
Clc1ccsc1-c1ccc2ccccc2n1 | -113.3*
Cc1ccccc1OCc1nc(-c2ccc(NC(=O)c3ccc4c(c3)OCO4)cc2)no1 | -108.6*
O=C(CCC(=O)Nc1ccccc1)N/N=C/c1ccc2c(c1)OCO2 | -62.9*
COc1cc(/C(C)=N/Nc2ccc(C(=O)O)cc2)cc(OC)c1OC | -101.3*
COc1ccccc1Nc1nc2ccccc2n1C | -121.7*
O=C(NC1CCCC1)c1cc(-c2cccc(Cl)c2)on1 | -185.8*
SMILES | aSyn UTR act
N#Cc1cn(-c2ccccc2)nc1-c1ccccc1 | -78.3*
c1ccc(NCC2OCc3ccccc3CO2)cc1 | -147.0*
CS(=O)(=O)N1CCN(c2ccc(NC(=O)c3cc4ccccc4o3)cc2)CC1 | -115.8*
Cc1ccc2nc(SCC(=O)c3ccc(O)cc3O)[nH]c2c1 | -220.2*
COc1cc(/C=N/n2cnnc2)ccc1OS(=O)(=O)c1ccccc1[N+](=O)[O-] | -177.8*
O=C(O)c1ccc(N/N=C/c2cccc(C(F)(F)F)c2)cc1 | -99.1*
Cc1ccc(Nc2nc(NCc3ccco3)c3ccccc3n2)cc1 | -138.9*
CNC(=O)c1ccc(-c2nc(-c3ccccc3)cs2)cc1 | -116.5*
Cc1ccc(NC(=O)c2ccc(OC(=O)COc3cccc(Cl)c3)cc2)cc1 | -129.6*
Cc1nc(/N=C\N(C)C)sc1C(=O)Nc1ccccc1 | -78.9*
